# Calls of active or inactive are those of the source. The calls were made as follows: active = hit-call score of the fitted dose curve at least 0.9, where 1 is the maximum; inactive = score below 0.9.
# Legend:
# Conditions in all cases: mRNA level, 48 h; actives raise or lower the signal
# [1] = read-out: Interleukin 6 (IL6), IL6 (gene 3569); experiment: LTEA_HepaRG_IL6: Life Technologies and Expression Analysis (LTEA) Assay for Interleukin 6 (IL6) using HepaRG (AID 2283509)
# Outline: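 HepaRG, ~100,000 cells/well, 48 h pre-culture; serum-free induction medium; cmpd 8-pt half-log from 100 uM, 0.5% DMSO, duplicate, 48 h. Lysis in RLT, TaqMan qRT-PCR; gain or loss vs DMSO.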
# [2] = read-out: Potassium channel subfamily K member 1 (KCNK1), KCNK1 (gene 3775); experiment: LTEA_HepaRG_KCNK1: Life Technologies and Expression Analysis (LTEA) Assay for Potassium channel subfamily K member 1 (KCNK1) using HepaRG (AID 2283511)
# Outline: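 Gain or loss of KCNK1 mRNA is the read-out, quantified by qRT-PCR against three housekeeping genes after 48 h chemical treatment of human HepaRG liver cells. Concentrations ran from 100 uM downward in half-log steps, vehicle 0.5% DMSO.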
# [3] = read-out: Keratin 19 (KRT19), KRT19 (gene 3880); experiment: LTEA_HepaRG_KRT19: Life Technologies and Expression Analysis (LTEA) Assay for Keratin 19 (KRT19) using HepaRG (AID 2283512)
# Outline: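 Readout is qRT-PCR of KRT19 mRNA, normalized to ACTB, GAPDH and POLR2A, from HepaRG cells treated 48 h with eight-point half-log dilutions topping at 100 uM. Activity in either direction is scored relative to 0.5% DMSO vehicle.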
# [4] = read-out: JUN Transcription Factor, JUN (gene 3725); experiment: LTEA_HepaRG_JUN: Life Technologies and Expression Analysis (LTEA) Assay for JUN Transcription Factor using HepaRG (AID 2283513)
# Outline: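 Differentiated HepaRG cells were exposed to chemicals for 48 h in serum-free induction medium, 8 concentrations from 100 uM in half-log steps, 0.5% DMSO vehicle, in duplicate. JUN mRNA was quantified by TaqMan qRT-PCR, normalized to ACTB, GAPDH, POLR2A.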
# [5] = read-out: Lipase C (LIPC), LIPC (gene 3990); experiment: LTEA_HepaRG_LIPC: Life Technologies and Expression Analysis (LTEA) Assay for Lipase C (LIPC) using HepaRG (AID 2283514)
# Outline: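 Read-out is LIPC transcript level by TaqMan qRT-PCR, normalized to three housekeeping genes, after 48 h chemical treatment of human HepaRG liver cells. Curves span eight concentrations topping at 100 uM; activity in either direction scored relative to 0.5% DMSO.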
# [6] = read-out: Lipoprotein lipase (LPL), LPL (gene 4023); experiment: LTEA_HepaRG_LPL: Life Technologies and Expression Analysis (LTEA) Assay for Lipoprotein lipase (LPL) using HepaRG (AID 2283515)
# Outline: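 Read-out is LPL transcript level by qRT-PCR, normalized to three housekeeping genes and fitted bidirectionally against the DMSO control. Human HepaRG cells received chemicals for 48 h at up to 100 uM.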
# [7] = read-out: MicroRNA 122 (MIR122), gene 406906; experiment: LTEA_HepaRG_MIR122: Life Technologies and Expression Analysis (LTEA) Assay for MicroRNA 122 (MIR122) using HepaRG (AID 2283516); also: the transcript read is the microRNA miR-122
# Outline: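 Differentiated human HepaRG cells were exposed 48 h in serum-free induction medium to eight half-log concentrations (top 100 uM, 0.5% DMSO). Transcript level was measured by TaqMan qRT-PCR, normalized to ACTB, GAPDH and POLR2A, and fitted bidirectionally versus DMSO.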
# [8] = read-out: matrix metalloproteinase-10 (MMP10), MMP10 (gene 4319); experiment: LTEA_HepaRG_MMP10: Life Technologies and Expression Analysis (LTEA) Assay for matrix metalloproteinase-10 (MMP10) using HepaRG (AID 2283517)
# Outline: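 Gain or loss of MMP10 mRNA is fitted relative to the 0.5% DMSO vehicle. The human hepatic line HepaRG receives a 48-hour serum-free exposure, in duplicate, with a maximum concentration of 100 uM.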
# MYC, MYC (gene 4609) = experiment: LTEA_HepaRG_MYC: Life Technologies and Expression Analysis (LTEA) Assay for MYC using HepaRG (AID 2283518)
# Outline: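 Expression changes were scored by TaqMan qRT-PCR with ACTB, GAPDH and POLR2A normalization. Cultures in serum-free induction medium received duplicate 8-point concentration series, highest 100 uM, for 48 h; DMSO (0.5%) served as baseline.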
# [9] = read-out: matrix metalloproteinase-3 (MMP3), MMP3 (gene 4314); experiment: LTEA_HepaRG_MMP3: Life Technologies and Expression Analysis (LTEA) Assay for matrix metalloproteinase-3 (MMP3) using HepaRG (AID 2283519)
# Outline: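 HepaRG, human; 48 h dosing, 8 conc. (max 100 uM, half-log), duplicate, 0.5% DMSO. Readout: MMP3 transcript by Fluidigm TaqMan qRT-PCR, ACTB/GAPDH/POLR2A-normalised. Gain or loss fitted vs DMSO.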
# [10] = read-out: Paternally Expressed 10 (PEG10), PEG10 (gene 23089); experiment: LTEA_HepaRG_PEG10: Life Technologies and Expression Analysis (LTEA) Assay for Paternally Expressed 10 (PEG10) using HepaRG (AID 2283520)
# Outline: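 Differentiated HepaRG cells, plated 48 h then switched to serum-free induction medium, were exposed in duplicate for 48 h to eight half-log concentrations topping at 100 uM in 0.5% DMSO. PEG10 mRNA was quantified by TaqMan qRT-PCR, normalised to ACTB, GAPDH and POLR2A.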
# [11] = read-out: Nuclear factor NF-kappa-B p105 subunit (Homo sapiens) (UniProt P19838); experiment: LTEA_HepaRG_NFKB1: Life Technologies and Expression Analysis (LTEA) Assay for Nuclear Factor Kappa B Subunit 1 (NFKB1) using HepaRG (AID 2283521)
# Outline: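 Differentiated human HepaRG cells in serum-free induction medium with 0.5% DMSO were exposed for 48 h to eight half-log concentrations, top 100 uM, in duplicate. NFKB1 mRNA measured by Fluidigm TaqMan qRT-PCR, normalised to ACTB, GAPDH and POLR2A; bidirectional fit versus DMSO.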
# [12] = read-out: Protein phosphatase 2A (PPP2R4), PTPA (gene 5524); experiment: LTEA_HepaRG_PPP2R4: Life Technologies and Expression Analysis (LTEA) Assay for Protein phosphatase 2A (PPP2R4) using HepaRG (AID 2283522)
# Outline: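 Differentiated HepaRG cells in serum-free induction medium were exposed in duplicate for 48 h to eight concentrations, top 100 uM with half-log dilutions, in 0.5% DMSO. PPP2R4 mRNA was quantified by TaqMan qRT-PCR, normalized to ACTB, GAPDH and POLR2A.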
# [13] = read-out: Phosphatase and tensin (PTEN), PTEN (gene 5728); experiment: LTEA_HepaRG_PTEN: Life Technologies and Expression Analysis (LTEA) Assay for Phosphatase and tensin (PTEN) using HepaRG (AID 2283523)
# Outline: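 Read-out is PTEN transcript level by multiplexed TaqMan qRT-PCR after 48 h chemical treatment of human HepaRG cultures in serum-free induction medium. Concentrations spanned 100 uM downward in half-log steps, 0.5% DMSO throughout; activity fitted in both directions against vehicle.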
# [14] = read-out: solute carrier (SLC22A1), SLC22A1 (gene 6580); experiment: LTEA_HepaRG_SLC22A1: Life Technologies and Expression Analysis (LTEA) Assay for solute carrier (SLC22A1) using HepaRG (AID 2283524)
# Outline: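 HepaRG (human liver line), 48 h dosing in serum-free induction medium; 8 conc., half-log down from 100 uM, 0.5% DMSO vehicle, duplicates. Endpoint: SLC22A1 mRNA, qRT-PCR, housekeeping-normalized; gain/loss fit vs DMSO.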
# [15] = read-out: Pyruvate Dehydrogenase Kinase 4 (PDK4), PDK4 (gene 5166); experiment: LTEA_HepaRG_PDK4: Life Technologies and Expression Analysis (LTEA) Assay for Pyruvate Dehydrogenase Kinase 4 (PDK4) using HepaRG (AID 2283525)
# Outline: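 In this multiplexed human HepaRG expression assay, cells are treated 48 h with test chemicals across an eight-point range starting at 100 uM. PDK4 mRNA changes, normalized to ACTB/GAPDH/POLR2A, are fitted in both directions relative to vehicle.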
# [16] = read-out: NAD(P)H dehydrogenase [quinone] 1 (NQO1), NQO1 (gene 1728); experiment: LTEA_HepaRG_NQO1: Life Technologies and Expression Analysis (LTEA) Assay for NAD(P)H dehydrogenase [quinone] 1 (NQO1) using HepaRG (AID 2283526)
# Outline: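 Differentiated HepaRG cells, plated 48 h and then switched to serum-free induction medium, were exposed in duplicate for 48 h to 8-point half-log concentrations up to 100 uM in 0.5% DMSO. mRNA measured by qRT-PCR, normalized to ACTB, GAPDH, POLR2A; bidirectional fit versus DMSO.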
# [17] = read-out: Nuclear factor erythroid 2-related factor 2 (Homo sapiens) (UniProt Q16236); experiment: LTEA_HepaRG_NFE2L2: Life Technologies and Expression Analysis (LTEA) Assay for Nuclear factor erythroid 2-related factor 2 (NFE2L2) Transcription Factor using HepaRG (AID 2283527);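 as to outcome: TaqMan qRT-PCR transcript level normalised to ACTB GAPDH and POLR2A housekeeping genes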
# Outline: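 Transcript level of NFE2L2 is the read-out, measured by microfluidic TaqMan qRT-PCR and normalized to three housekeeping genes. Human HepaRG cultures received test chemical for 48 h at up to 100 uM in half-log steps. Gain or loss of signal is fitted relative to 0.5% DMSO.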
# [18] = read-out: succinate dehydrogenase complex iron sulfur subunit B (SDHB), SDHB (gene 6390); experiment: LTEA_HepaRG_SDHB: Life Technologies and Expression Analysis (LTEA) Assay for succinate dehydrogenase complex iron sulfur subunit B (SDHB) using HepaRG (AID 2283528)
# Outline: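 HepaRG cells (~100,000/well, plated 48 h) exposed in duplicate for 48 h in serum-free induction medium to 8-point half-log series from 100 uM in 0.5% DMSO; mRNA by qRT-PCR normalised to ACTB, GAPDH, POLR2A; bidirectional fit versus DMSO.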
# [19] = read-out: Interleukin 6 Receptor (IL6R), IL6R (gene 3570); experiment: LTEA_HepaRG_IL6R: Life Technologies and Expression Analysis (LTEA) Assay for Interleukin 6 Receptor (IL6R) using HepaRG (AID 2283510)
# Outline: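 Differentiated human HepaRG cells, plated 48 h then switched to serum-free induction medium, were dosed in duplicate for 48 h at eight half-log concentrations up to 100 uM in 0.5% DMSO. IL6R mRNA quantified by qRT-PCR, normalized to ACTB/GAPDH/POLR2A; bidirectional fit versus DMSO.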
# Nuclear factor erythroid 2-related factor 2 (Homo sapiens), sequence (Q16236 whole entry, looked up): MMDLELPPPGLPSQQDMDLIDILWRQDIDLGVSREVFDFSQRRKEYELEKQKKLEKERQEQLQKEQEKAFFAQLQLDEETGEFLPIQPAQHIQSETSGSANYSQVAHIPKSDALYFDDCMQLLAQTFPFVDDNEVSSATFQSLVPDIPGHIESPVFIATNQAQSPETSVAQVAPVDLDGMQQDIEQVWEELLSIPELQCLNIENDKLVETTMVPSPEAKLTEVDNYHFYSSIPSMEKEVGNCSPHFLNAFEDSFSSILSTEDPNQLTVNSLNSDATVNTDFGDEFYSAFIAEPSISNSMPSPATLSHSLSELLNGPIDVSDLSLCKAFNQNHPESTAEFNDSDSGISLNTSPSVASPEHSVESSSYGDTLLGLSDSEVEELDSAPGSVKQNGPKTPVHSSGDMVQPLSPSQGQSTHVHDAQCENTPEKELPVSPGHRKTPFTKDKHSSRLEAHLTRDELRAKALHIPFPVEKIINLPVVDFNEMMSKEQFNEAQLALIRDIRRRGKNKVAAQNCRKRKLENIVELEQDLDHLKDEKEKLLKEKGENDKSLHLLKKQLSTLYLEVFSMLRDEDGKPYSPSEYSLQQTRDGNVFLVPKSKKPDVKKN
# Nuclear factor NF-kappa-B p105 subunit (Homo sapiens), sequence (P19838 whole entry, looked up): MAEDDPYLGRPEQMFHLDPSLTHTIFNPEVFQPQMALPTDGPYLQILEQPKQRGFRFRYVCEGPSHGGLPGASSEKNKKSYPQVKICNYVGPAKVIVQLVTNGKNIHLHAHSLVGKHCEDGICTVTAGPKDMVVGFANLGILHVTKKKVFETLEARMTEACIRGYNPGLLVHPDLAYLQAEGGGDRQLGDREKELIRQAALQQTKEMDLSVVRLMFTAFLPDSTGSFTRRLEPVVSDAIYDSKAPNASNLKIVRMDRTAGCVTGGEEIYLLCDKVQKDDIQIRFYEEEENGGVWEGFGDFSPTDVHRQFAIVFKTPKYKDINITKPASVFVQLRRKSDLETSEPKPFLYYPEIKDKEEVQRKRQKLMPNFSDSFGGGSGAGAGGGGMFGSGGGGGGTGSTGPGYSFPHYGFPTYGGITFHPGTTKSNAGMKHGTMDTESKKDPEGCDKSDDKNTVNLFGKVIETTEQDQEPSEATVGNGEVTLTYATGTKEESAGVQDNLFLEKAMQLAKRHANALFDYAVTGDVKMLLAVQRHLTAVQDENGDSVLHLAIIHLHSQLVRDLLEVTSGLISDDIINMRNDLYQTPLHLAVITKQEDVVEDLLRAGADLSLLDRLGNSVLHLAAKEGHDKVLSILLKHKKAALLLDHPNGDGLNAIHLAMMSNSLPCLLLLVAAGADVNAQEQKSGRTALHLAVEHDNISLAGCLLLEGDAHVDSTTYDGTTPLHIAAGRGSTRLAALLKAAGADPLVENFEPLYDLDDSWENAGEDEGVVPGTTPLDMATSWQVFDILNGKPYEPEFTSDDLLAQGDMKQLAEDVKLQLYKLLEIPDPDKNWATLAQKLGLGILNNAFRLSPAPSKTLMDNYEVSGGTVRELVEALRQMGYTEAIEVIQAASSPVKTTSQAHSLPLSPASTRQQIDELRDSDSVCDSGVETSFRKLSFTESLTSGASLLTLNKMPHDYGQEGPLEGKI
structure (smiles),measurement,setting,value
On1ccccc1=S,outcome,[1],inactive
same,outcome,[2],inactive
same,outcome,[3],inactive
same,outcome,[4],inactive
same,outcome,[5],inactive
same,outcome,[6],inactive
same,outcome,[7],inactive
same,outcome,[8],inactive
same,outcome,"MYC, MYC (gene 4609)",inactive
same,outcome,[9],inactive
same,outcome,[10],inactive
same,outcome,[11],inactive
same,outcome,[12],inactive
same,outcome,[13],inactive
same,outcome,[14],inactive
same,outcome,[15],inactive
same,outcome,[16],inactive
same,outcome,[17],inactive
same,outcome,[18],inactive
CCCC(=O)OCC,outcome,[1],inactive
same,outcome,[19],inactive
same,outcome,[2],inactive
same,outcome,[3],inactive
same,outcome,[4],inactive
same,outcome,[5],inactive
same,outcome,[6],inactive
same,outcome,[7],inactive
same,outcome,[8],inactive
same,outcome,"MYC, MYC (gene 4609)",inactive
same,outcome,[9],inactive
same,outcome,[10],inactive
same,outcome,[12],inactive
same,outcome,[13],inactive
same,outcome,[14],inactive
same,outcome,[15],inactive
same,outcome,[16],inactive
same,outcome,[17],inactive
same,outcome,[18],inactive
Clc1nc(Cl)c(Cl)c(Cl)c1Cl,outcome,[1],inactive
same,outcome,[19],inactive
same,outcome,[2],inactive
same,outcome,[3],inactive
same,outcome,[4],inactive
same,outcome,[5],inactive
same,outcome,[6],inactive
same,outcome,[7],inactive
same,outcome,[8],inactive
same,outcome,"MYC, MYC (gene 4609)",inactive
same,outcome,[9],inactive
same,outcome,[10],inactive
same,outcome,[12],inactive
same,outcome,[13],inactive
same,outcome,[14],inactive
same,outcome,[15],inactive
same,outcome,[16],inactive
same,outcome,[17],inactive
same,outcome,[18],inactive
Cn1c(=O)c2c(ncn2C)n(C)c1=O,outcome,[1],inactive
same,outcome,[2],inactive
same,outcome,[3],inactive
same,outcome,[4],inactive
same,outcome,[5],inactive
same,outcome,[6],inactive
same,outcome,[7],inactive
same,outcome,[8],inactive
same,outcome,"MYC, MYC (gene 4609)",inactive
same,outcome,[9],inactive
same,outcome,[10],inactive
same,outcome,[12],inactive
same,outcome,[13],inactive
same,outcome,[14],inactive
same,outcome,[15],inactive
same,outcome,[16],inactive
same,outcome,[17],inactive
same,outcome,[18],inactive
O=C(CCCCCCCCc1cccnc1)N1CCC(C=C(c2ccccc2)c2ccccc2)CC1,AC50,[1],22.6 µM (active)
same,AC50,[2],50 µM (active)
same,outcome,[3],inactive
same,AC50,[4],28.5 µM (active)
same,AC50,[5],22.4 µM (active)
same,AC50,[6],12.8 µM (active)
same,AC50,[7],26.5 µM (active)
same,AC50,[8],31.8 µM (active)
same,AC50,"MYC, MYC (gene 4609)",27.4 µM (active)
same,AC50,[9],86.8 µM (active)
same,AC50,[10],50 µM (active)
same,AC50,[12],11.7 µM (active)
same,outcome,[13],inactive
same,AC50,[14],24.4 µM (active)
same,AC50,[15],89.4 µM (active)
same,AC50,[16],80 µM (active)
same,AC50,[17],24.9 µM (active)
same,outcome,[18],inactive
CC(C)=CCCC(C)CCO (stereo not given),outcome,[1],inactive
same,outcome,[2],inactive
same,outcome,[3],inactive
same,outcome,[4],inactive
same,outcome,[5],inactive
same,outcome,[6],inactive
same,outcome,[7],inactive
same,outcome,[8],inactive
same,outcome,"MYC, MYC (gene 4609)",inactive
same,outcome,[9],inactive
same,outcome,[10],inactive
same,outcome,[12],inactive
same,outcome,[13],inactive
same,outcome,[14],inactive
same,outcome,[15],inactive
same,outcome,[16],inactive
same,outcome,[17],inactive
same,outcome,[18],inactive
O=C1CCCCCN1,outcome,[1],inactive
same,outcome,[19],inactive
same,outcome,[2],inactive
same,outcome,[3],inactive
same,outcome,[4],inactive
same,outcome,[5],inactive
same,outcome,[6],inactive
same,outcome,[7],inactive
same,outcome,[8],inactive
same,outcome,"MYC, MYC (gene 4609)",inactive
same,outcome,[9],inactive
same,outcome,[10],inactive
same,outcome,[12],inactive
same,outcome,[13],inactive
same,outcome,[14],inactive
same,outcome,[15],inactive
same,outcome,[16],inactive
same,outcome,[17],inactive
same,outcome,[18],inactive

# — PubChem BioAssay (EPA / NIEHS)
